High-throughput results (PubChem)
HTT cytoprotect – qHTS Multiplex Assay to Identify Dual Action Probes in a Cell Model of Huntington: Cytoprotection (ATP); PC12 HTT-Q103 induced, cytoprotection, ATP luminescence, 40 h; Potency, µM (highest dose often 56.4 µM), usual class: activators; 0.14% of 230,000 active; also: nearly all actives have a fitted effect of over 45% in size
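ATP quantification (ATPlite) reports survival of PC12 cells in which tebufenozide, 100 nM final, switches on Htt exon 1 with 103 glutamines linked to GFP; compounds are titrated.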
NPSR antag – qHTS Assay for Antagonists of the Neuropeptide S Receptor: cAMP Signal Transduction; Q6W5P4; Potency, µM (series often up to 38.3 µM), usual class: inhibitors; CHO-NPSR cells, cAMP TR-FRET, antagonist mode; 1% of 220,000 active; also: nearly all actives have a fitted effect of over 50% in size
Target sequence (Q6W5P4 whole entry, looked up): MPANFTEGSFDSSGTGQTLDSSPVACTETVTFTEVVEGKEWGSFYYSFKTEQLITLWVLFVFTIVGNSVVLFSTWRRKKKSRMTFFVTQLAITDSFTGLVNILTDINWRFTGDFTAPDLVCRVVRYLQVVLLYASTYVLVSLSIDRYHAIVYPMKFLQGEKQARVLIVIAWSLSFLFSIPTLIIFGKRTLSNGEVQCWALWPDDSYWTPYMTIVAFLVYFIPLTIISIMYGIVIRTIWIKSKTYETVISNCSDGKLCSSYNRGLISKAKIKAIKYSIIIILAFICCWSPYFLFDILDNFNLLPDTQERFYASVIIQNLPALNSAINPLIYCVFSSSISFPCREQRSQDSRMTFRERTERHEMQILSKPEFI
Epigenetic derep – Quantitative High-Throughput Screen for Regulators of Epigenetic Control | murine LDR cells, GFP reporter derepression, 30 h | Potency, µM (titrated, usually from 53.9 µM), hits mostly activators | 0.2% of 280,000 active | AID 1865, 2009; also: nearly all actives have a fitted effect of over 60% in size
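GFP-positive cell count by laser-scanning cytometry (objects 20–120 um) after 30 h, 37 C compound exposure of murine LDR cells; reporter is CMV-GFP integrated at a silenced locus, inducible by HDAC or DNMT inhibitors.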
Lamin A splicing – qHTS Assay for Modulators of Lamin A Splicing; HeLa LMNA splicing GFP/RFP minigene ratio, 48 h; Potency, µM (highest dose often 46.1 µM), actives largely listed as inhibitors; 0.01% of 200,000 active; AID 1487, 2009; active = well fitted inhibition curve with a large enough effect in the signal ratio, with a control signal flat, not every such curve was filed as active; inconclusive = small, poorly fitted or top-dose-only effect, or effect the other way, or a change in a side signal; the % refers to the signal ratio
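S3 HeLa stable clones carrying a lamin A-EGFP splicing minigene plus DsRed2 were seeded at 600 cells/well in Opti-MEM with 2% FBS, pin-dosed and incubated 48 h at 37°C. Acumen cytometry (488 nm) gave the GFP/RFP total-intensity ratio.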
HttQ103 aggreg – qHTS Multiplex Assay to Identify Dual Action Probes in a Cell Model of Huntington: Aggregate Formation (GFP); PC12 HttQ103-GFP aggregates, Acumen cytometry, 40 h; Potency, µM (series often up to 46.1 µM), hits mostly inhibitors; 1.1% of 220,000 active; AID 1688, 2009; also: nearly all actives have a fitted effect of over 60% in size
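PC12 cells stably carrying ecdysone-inducible HTT exon 1 Q103–GFP were induced with tebufenozide (100 nM final) and treated with library compounds in titration. GFP aggregates in lysates were counted by laser scanning cytometry.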
C127i cell count – Parental Cell Counter Screen Assay for Epigenetic Modulators: Hit Validation; mouse c127i parental cells, fluorescent cell count, 30 h; shares compounds with Epigenetic derep; Potency, µM, hits mostly activators; 20% of 60 active
HCC4017 viab – HCC4017 Cell Viability Secondary Assay for qHTS Assay for Epigenetic Modulators; HCC4017 NSCLC viability, CellTiter-Glo ATP luminescence, 72 h; shares compounds with Epigenetic derep; 30% of 45 active; AID 493071, 2011; Potency, µM (top dose mostly 46.1 µM), hits mostly cytotoxic
H358 viab – H358 Cell Viability Secondary Assay for qHTS Assay for Epigenetic Modulators: Round 2 | shares compounds with Epigenetic derep | H358 NSCLC viability, ATP luminescence, 72 h | Potency, µM (top dose mostly 46.1 µM), usual class: cytotoxic | 30% of 45 active | AID 493074, 2011
A number is an active result; 0 = inactive; ? = inconclusive; - = no result given; [ ] = another dose, or the depositor's remark. An excerpt weighted towards active compounds, which were near 1.5% of everything screened. Unless noted, calls follow the shape of the dose curve; as a rule, active = well fitted curve in the direction sought with a large enough effect; inconclusive = small, poorly fitted or top-dose-only effect, or another doubt; inactive = no such curve, though single readings can be large; an effect the other way counts as inactive or inconclusive.

SMILES	HTT cytoprotect	NPSR antag	Epigenetic derep	Lamin A splicing	HttQ103 aggreg	C127i cell count	HCC4017 viab	H358 viab
COc1cccc(Nc2cc(-c3ccccc3)nc(C)n2)c1	-	-	0	0	-	-	-	-
CCOC(=O)c1c(NC(=O)CC2Nc3cc(C)c(C)cc3NC2=O)sc(C)c1C (configuration not stated)	0[10 µM]	0	8.9µM	0	0	?	-	-
COc1ccc(-c2noc(CSCC(=O)Nc3cc(OC)c(OC)c(OC)c3)n2)cc1OC	-	-	0	0	-	-	-	-
Cc1cc(NC(=O)C2CCCN(S(=O)(=O)c3cccc4nonc34)C2)ccc1Br (configuration not stated)	-	-	?	-	-	32µM	-	-
CCS(=O)(=O)N1CCC(c2nc(-c3ccc(C)cc3)no2)CC1	0[10 µM]	0	0	?	?	-	-	-
COc1cccc(N2CCN(S(=O)(=O)c3ccc(-n4cnnn4)cc3)CC2)c1	-	-	?	-	-	0	0	0
COc1cccc(/C=N/Nc2nc(Nc3ccccc3)nc(-n3nc(C)cc3C)n2)c1O	0[10 µM]	2.5µM	2.5µM	?	1.1µM	0	2.5µM	4.4µM
O=[N+]([O-])/C(C=Nc1ccccc1O)=C\Nc1ccccc1O	0[10 µM]	0	?	-	0[9.22 µM]	0	0	?
CCN(CC)c1ccc2cc(-c3nc(-c4ccc(OC)cc4)cs3)c(=O)oc2c1	0[10 µM]	0	?	?	2.82µM	-	-	-
O=C(NN1C(=O)c2ccccc2NC1c1ccc([N+](=O)[O-])o1)c1ccc([N+](=O)[O-])cc1 (configuration not stated)	0	0	10µM	-	?	0	?	?
NC(=S)N/N=C/c1ncc(C(F)(F)F)cc1Cl	0[10 µM]	?	4µM	-	?	0	?	?
CC(=O)c1sc(NC(=O)c2c(-c3ccccc3)c(-c3ccccc3)nn(C)c2=O)nc1C	-	-	0	-	-	-	-	-
NC1=NS(=O)(=O)NC1c1ccc(F)cc1 (configuration not stated)	3.5µM	0	0	-	0	-	-	-
CCCCCCCC1Cc2ccccc2C(C(C(=O)OC)C(=O)OC)N1C(=O)OC (configuration not stated)	0	-	0	0[9.22 µM]	-	-	-	-
N#CC(C#N)=C1C=C2C=C(N3CCCCCC3)CCC2CC1 (configuration not stated)	0[10 µM]	0	?	?	0.708µM	-	-	-
CC(=O)Nc1nonc1-c1nnc(SCc2ccccc2C)n1C	-	-	0	0	-	-	-	-
CN(c1ccccc1)S(=O)(=O)c1nnc(NC(=O)c2ccccc2)s1	-	-	7.1µM	0	-	0	0	0
CCOC(=O)c1cc2c(=O)n3ccccc3nc2n(Cc2ccco2)c1=NC(=O)c1ccc(Br)cc1	-	-	?	-	-	28µM	-	-
Cc1ccc(NC(=O)c2c(C)nc3sc(C(=O)NC4CCCC4)c(N)c3c2-c2ccco2)c(C)c1	0[10 µM]	0	?	0	0	?	-	-
COc1ccc(NC(=O)CSc2nc3c(oc4ccccc43)c(=O)n2Cc2ccco2)cc1Cl	-	-	3.5µM	-	-	0	11µM	16µM
O=C(CSc1cccc[n+]1[O-])c1ccccc1Br	0	0	3.5µM	?	0	0	0	0
CCOCCCn1c(=N)c(S(=O)(=O)c2ccc(Cl)cc2)cc2c(=O)n3cccc(C)c3nc21	-	-	0	-	-	-	-	-
COCCNC(=S)N/N=C(\C)c1ccccc1O	-	0	4.5µM	?	0	0	?	?
Cc1ccc(C(C)C)c(OCc2ccc(C(=O)N/N=C/c3cccc(O)c3O)cc2)c1	0[0.074 µM]	10µM	?	?	0	0	2µM	0.56µM
O=C(CSc1cccc2cccnc12)N/N=C/c1ccc(F)cc1	0[10 µM]	0	0	?	0[9.22 µM]	-	-	-
SMILES	HTT cytoprotect	NPSR antag	Epigenetic derep	Lamin A splicing	HttQ103 aggreg	C127i cell count	HCC4017 viab	H358 viab
COc1ccc(Cc2nnc(N/N=C/c3ccc(Br)cc3)[nH]c2=O)cc1OC	0[10 µM]	0	0	-	0[9.22 µM]	-	-	-
COc1ccc(NC(=O)c2sc3nc(-c4ccc(OC)cc4)cc(C(F)(F)F)c3c2N)cc1	-	-	7.1µM	-	-	4µM	-	-
CC1=C/C(=N\NC(=S)Nc2cccnc2)CC(C)(C)C1	0[10 µM]	1.3µM	6.3µM	?	?	0	?	0
CCCCCn1c(=O)[nH]c2cc(C(=O)N3CCN(Cc4ccc5c(c4)OCO5)CC3)ccc2c1=O	0	0	0	?	8.9µM	-	-	-
CCN(C(=O)c1cc2c(s1)-c1ccccc1OC2)c1cc(Cl)ccc1OC	-	-	0	-	-	-	-	-
NC(N)=NC(N)=Nc1ccc(S(=O)(=O)O)cc1	0[10 µM]	-	-	-	-	-	-	-
COc1ccc(S(=O)(=O)Nc2cc(S(=O)(=O)c3ccccc3)c(O)c(C)c2C)cc1	-	-	0	-	-	-	-	-
N=c1n(CC(=O)c2ccc([N+](=O)[O-])cc2)c2ccccc2n1Cc1ccccc1Cl	-	0	?	0	0	0	13µM	?
CCOc1ccc(/C=C/[N+](=O)[O-])c2ccccc12	0	10µM	0	?	0	-	-	-
CCCCCC(=O)c1ccc(O)cc1O	0	0	0	0	0.141µM	-	-	-
Cc1noc(C)c1S(=O)(=O)N(CC(=O)NCc1ccccc1Cl)c1ccc(C(C)C)cc1	-	-	0	-	-	-	-	-
CN(C)CCCN(C(=O)c1ccc(S(=O)(=O)N(C)C)cc1)c1nc2cc3c(cc2s1)OCO3	0	0	0	0	0	-	-	-
Cc1c(NS(=O)(=O)c2cccs2)cccc1-c1nc2cccnc2s1	0[10 µM]	0	0	-	0[9.22 µM]	-	-	-
CCCCC1=CC2=C(c3ccco3)C(=O)C(C)(OC(=O)c3ccc(OC)cc3)C(=O)C2=CN1CC(C)C (configuration not stated)	0[10 µM]	10µM	0	?	0[9.22 µM]	-	-	-
CC(=O)Nc1ccc(NC(=O)c2cc3c(=O)n(Cc4cccnc4)ccc3nc2C)cc1	-	-	0	0	-	-	-	-
COc1ccccc1NC(=O)c1sc(NC(=O)c2ccco2)c(C#N)c1C	0	0	0	0	0	-	-	-
COc1ccc(OC)c(S(=O)(=O)n2cnc3cc(C)c(C)cc32)c1	0	?	0	0	0	-	-	-
COc1cc(Cl)c(C)cc1NC(=O)CSc1cc(=O)n(C)c2cc(Cl)ccc12	-	-	0	-	-	-	-	-
COc1ccc(Nc2nc3c(S(=O)(=O)c4ccccc4)nnn3c3ccc(Cl)cc23)cc1	-	-	?	-	-	0	-	-
COc1ccccc1OCC(=O)N/N=C/C=C/c1ccc([N+](=O)[O-])o1	0[10 µM]	0	10µM	?	?	0	?	14µM
